# Source: the supplement of paper PMC12645437, “Orthogonal IMiD-Degron Pairs Induce Selective Protein Degradation in Cells” (ACS Chemical Biology, 2025)
# In all, about 8,300 sequences were measured (“log2 fold change of degron read counts, EGFP-low vs EGFP+ sorted cells (limma voom), compound-induced degradation”: median about -1.1, highest 2% from about 3.2 on). The full list was thinned out, with the highest values kept by preference.
# T1: CRBN, Q96SW2
# T1 chain: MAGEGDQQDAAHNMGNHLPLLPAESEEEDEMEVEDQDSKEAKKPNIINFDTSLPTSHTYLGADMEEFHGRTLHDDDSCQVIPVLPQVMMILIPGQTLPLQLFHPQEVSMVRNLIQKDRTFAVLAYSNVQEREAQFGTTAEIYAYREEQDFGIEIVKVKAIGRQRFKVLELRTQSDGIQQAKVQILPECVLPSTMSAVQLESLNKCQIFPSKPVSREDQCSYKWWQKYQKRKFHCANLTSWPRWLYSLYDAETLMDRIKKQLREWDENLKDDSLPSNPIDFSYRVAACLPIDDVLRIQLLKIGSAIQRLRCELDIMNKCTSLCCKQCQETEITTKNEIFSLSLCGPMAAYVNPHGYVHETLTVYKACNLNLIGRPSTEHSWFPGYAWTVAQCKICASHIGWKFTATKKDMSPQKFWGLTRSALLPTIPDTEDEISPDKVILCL
# Biological target: T1, CRBN, Q96SW2
# Assay: log2 fold change of degron read counts, EGFP-low vs EGFP+ sorted cells (limma voom), compound-induced degradation; higher = more compound-induced degradation of the degron-EGFP fusion; degrons are variants of IKZF1/3 zinc finger 2; compound dose not given here
# Settings: Jurkat, 18 h
# [1] = compound: compound 19 (5-tert-butyl-thalidomide)
# [2] = compound: compound 22 (5-morpholino-thalidomide)
# [3] = compound: compound 33 (diphenyl IMiD analogue)
# 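Also: pooled lentiviral library of zinc finger degron-EGFP fusions in mCherry-positive Jurkat cells, FACS-sorted after compound exposure, with degron abundance counted by next-generation sequencing.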
Sequence,log2 fold change of degron read counts [1],log2 fold change of degron read counts [2],log2 fold change of degron read counts [3],log2 fold change of degron read counts (compound: thalidomide)
"FLCEQCGAMFTQKGNLLRHIKL [46F_47L_49E_50Q_52G_53A_54M_55F_67L_, Q9UKT9]",-2.2,-2.48,-0.823,-1.31
"FECDICGAIFTQKGNLLRHIKL [46F_47E_49D_50I_52G_53A_54I_55F_67L_, Q9UKT9]",-1.92,-1.75,-0.965,0.171
"FQCNQCGAFFTQKGNLLRHIKL [46F_47Q_49N_50Q_52G_53A_54F_55F_67L_, Q9UKT9]",-2.56,-2.44,-1.62,-1.28
"FICEQCGANFTQKGNLLRHIKL [46F_47I_49E_50Q_52G_53A_54N_55F_67L_, Q9UKT9]",-2.09,-0.316,0.362,0.322
"FRCNICGASFTQKGNLLRHIKL [46F_47R_49N_50I_52G_53A_54S_55F_67L_, Q9UKT9]",0.331,0.291,0.894,0.839
"FGCDICGARFTQKGNLLRHIKL [46F_47G_49D_50I_52G_53A_54R_55F_67L_, Q9UKT9]",2.15,0.817,-1.24,0.195
"FFCDICGARFTQKGNLLRHIKL [46F_47F_49D_50I_52G_53A_54R_55F_67L_, Q9UKT9]",3.58,3.35,0.994,0.0481
"FRCDICGARFTQKGNLLRHIKL [46F_47R_49D_50I_52G_53A_54R_55F_67L_, Q9UKT9]",-1.84,-2.03,-1.21,-0.575
"FDCDICGARFTQKGNLLRHIKL [46F_47D_49D_50I_52G_53A_54R_55F_67L_, Q9UKT9]",1.85,0.0154,-1.13,-0.0241
"FWCDICGARFTQKGNLLRHIKL [46F_47W_49D_50I_52G_53A_54R_55F_67L_, Q9UKT9]",3.15,3.82,0.741,0.265
"FACDICGARFTQKGNLLRHIKL [46F_47A_49D_50I_52G_53A_54R_55F_67L_, Q9UKT9]",3.46,1.91,-1.69,-0.979
"FCCDICGARFTQKGNLLRHIKL [46F_47C_49D_50I_52G_53A_54R_55F_67L_, Q9UKT9]",2.34,2.23,0.356,1.57
"FVCDICGARFTQKGNLLRHIKL [46F_47V_49D_50I_52G_53A_54R_55F_67L_, Q9UKT9]",0.23,1.75,-0.304,1.47
"FTCDICGARFTQKGNLLRHIKL [46F_47T_49D_50I_52G_53A_54R_55F_67L_, Q9UKT9]",1.44,2.55,0.655,1.76
"FQCDICGARFTQKGNLLRHIKL [46F_47Q_49D_50I_52G_53A_54R_55F_67L_, Q9UKT9]",-1.01,1.3,0.0735,3.03
"FYCDICGARFTQKGNLLRHIKL [46F_47Y_49D_50I_52G_53A_54R_55F_67L_, Q9UKT9]",3.31,3.35,0.716,-0.312
"FLCDICGARFTQKGNLLRHIKL [46F_47L_49D_50I_52G_53A_54R_55F_67L_, Q9UKT9]",-0.594,-2.06,-0.802,0.425
